# Hits are enriched below; roughly 6.5% of the tested compounds scored in any of these assays.
# Vaccinia mCherry = vaccinia inhibition (mCherry reporter); Vaccinia virus mCherry reporter infection, fluorescence; Potency, µM (highest dose often 36.5 µM), inactives show top-dose activity change, negative = inhibition, hits mostly inhibitors; hit rate 0.63% among 310,000; AID 720579; calls by dose curve; tested in A549 cells; further: potency means the concentration at half of the fitted maximal effect; nearly all actives have a fitted effect of over 35% in size
# HCMV antiviral = inhibitors of human cytomegalovirus; hit rate 4.5% among 410,000; HFF cells, HCMV-luciferase reporter, 72 h; stronger effect = lower value; activity change, negative = inhibition, % at 57.5 µM; in the data active means activity change below about -60%; inconclusive means no clear call, values can overlap the other calls; inactive means above about -39%
#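 HFF cells seeded 16 h at 37C, treated with compounds, infected with luciferase-reporter HCMV at MOI 1 PFU/cell; luciferase read at 72 h post infection, normalized to buffer-only and Salinomycin controls.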
# Vaccinia Venus = vaccinia inhibition (Venus reporter) | Vaccinia virus Venus reporter expression, fluorescence | Potency, µM (highest dose often 36.5 µM), without a hit: top-dose activity change, negative = inhibition, actives largely listed as inhibitors | hit rate 0.46% among 330,000; calls by dose curve; tested in A549 cells; further: potency means the concentration at half of the fitted maximal effect; nearly all actives have a fitted effect of over 30% in size
# Marburg entry inh = inhibitors of Marburg virus binding or cell entry | Marburg virus pseudotyped entry inhibition, cell reporter | Potency, µM (doses to about 37.8 µM), for the others: at the highest dose activity change, negative = inhibition, most hits filed as inhibitors | hit rate 1.8% among 300,000; calls by dose curve; tested in HEK293 cells; further: potency means the concentration at half of the fitted maximal effect
# FMDV antiviral = antivirals against foot and mouth disease virus; Potency, µM (series often up to 57.9 µM), inactives show top-dose activity change, negative = inhibition, hits mostly inhibitors; AID 1159524; hit rate 1.2% among 410,000; FMDV antiviral cell-based qHTS; calls by dose curve; tested in HEK293T cells; further: read-out not given here; potency means the concentration at half of the fitted maximal effect; nearly all actives have a fitted effect of over 45% in size
# Lassa entry inh = blocks Lassa virus binding to or entry into cells. AID 540256. Lassa virus pseudotype entry inhibition, cell reporter. Potency, µM (doses to about 37.9 µM), without a hit: at the top dose activity change, negative = inhibition, usual class: inhibitors. hit rate 1.2% among 300,000; calls by dose curve; tested in HEK293 cells; further: potency means the concentration at half of the fitted maximal effect; nearly all actives have a fitted effect of over 50% in size
# Starred values were filed as active, the others as inactive; i = inactive; ? = inconclusive; nt = no result given; [ ] = dose if it differs, or a comment. On the % scale 0 is the no-effect control and ±100 the full control effect.
SMILES,Vaccinia mCherry,HCMV antiviral,Vaccinia Venus,Marburg entry inh,FMDV antiviral,Lassa entry inh
O=c1c(-c2ccccc2)nc2cnc(N3CCOCC3)nc2n1Cc1ccc(F)cc1,nt,nt,nt,nt,-19%,nt
Cc1ccc(Cc2c(C)nc3nc(SCC(=O)NCCN4CCCCCC4)nn3c2C)cc1,nt,-10,nt,nt,nt,nt
Cn1c(NN=O)nc2ccccc21,?,-100*,?,?,2%,?
Cc1ccc(S(=O)(=O)N2CCN(c3ccnc4cc(Cl)ccc34)CC2)cc1,-13%,-61*,-4%,5µM*,-9%,-22%[46.1 µM]
Cc1ccc(NC(=O)NCc2ccc3[nH]c(C)cc3c2)cc1,-1%,-84*,8%,nt,37%,nt
O=c1c2c(nc3c(-c4ccc(Cl)cc4)c[nH]n13)CCCC2,?,-78*,4.5µM*,?,22µM*,10µM*
CCc1ccc(CN(Cc2ccco2)C(=O)c2ccc(OC)cc2)cc1,-6%,23,-5%,-12%[46.1 µM],-1%,-21%[46.1 µM]
COc1ccc(C)cc1NC(C)C(=O)c1c[nH]c2ccccc12 (stereo unspecified),-16%,nt,-20%,nt,nt,nt
CC(C)(C)S(=O)N1Cc2ccc(CO)cc2[C@@H]1CCO (stereo partly specified),-14%,-4,-14%,nt,40µM*,nt
COc1ccc(CCN2C(=O)CS/C2=N\NC(=O)c2ccc(C(C)(C)C)cc2)cc1OC,-27%,1,-28%,-26%,32µM*,-24%
COc1cc(-c2coc3c(C(=O)NCc4ccc(OC)c(OC)c4)cccc23)ccc1O,16µM*,-73*,?,nt,18µM*,nt
CCOC(=O)c1c(NC(C)=O)c2c3c(sc2n1Cc1ccc(Cl)cc1)CCCC3,-11%,-27,-11%,24%[46.1 µM],-4%,nt
Cc1oc(-c2ccccc2NC(=O)c2cccnc2)nc1CNC(=O)c1ccc(N(C)C)cc1,-8%,nt,-2%,nt,4%,nt
COc1ccccc1N1CCN(S(=O)(=O)CCNC(=O)CCc2ccccc2)CC1,-3%,-86*,-20%,nt,?,nt
Cc1nn(C)c(C(=O)Nc2ccc(S(=O)(=O)NC34CC5CC(CC(C5)C3)C4)cc2)c1Br,13µM*,nt,?,?,-19%,?
Cn1c(=O)c2c(nc(NCc3ccco3)n2C/C=C/c2ccccc2)n(C)c1=O,nt,-96*,?,13µM*,14µM*,10µM*
COc1cc(OC)c2c(=O)c(-c3ccccc3)c(C)oc2c1OC,4%,nt,0%,nt,10%,nt
CCOC(=O)c1[nH]nc(-c2cc(CC)c(O)cc2O)c1-c1cscn1,nt,-103*,nt,?,8.9µM*,?
C[C@@H]1CC[C@H]2C(=O)O[C@@H](Cc3ccccc3)CN2[C@@H]1c1ccc(Br)cc1,nt,nt,nt,7%[14.2 µM],nt,nt
N#CC1(C#N)CC(C=O)=C(N)C1(C#N)CC(=O)C12CC3CC(CC(C3)C1)C2 (stereo unspecified),i,-2,-2%,?,22µM*,?
COc1ccc(/C=C/C(=O)NC(=S)NNC(=O)c2ccco2)cc1,nt,63,?,?,-15%,4.5µM*
COc1ccc2nc3cc(Cl)ccc3c(Nc3cc(CN4CCCC4)c(O)c(CN4CCCC4)c3)c2n1,nt,-100*,nt,nt,nt,nt
CCOc1ccccc1C(=O)N1CCN(c2cccc(Cl)c2)CC1,?,-85*,?,?,-19%,?
CC1CCCN(c2ccc(N)cc2C(N)=O)C1 (stereo unspecified),-9%,?,-2%,26%[46.1 µM],-15%,?
COc1ccc(CCNC(=S)Nc2ccc(C)cc2C)cc1,nt,-76*,nt,22%,16%,-1%
SMILES,Vaccinia mCherry,HCMV antiviral,Vaccinia Venus,Marburg entry inh,FMDV antiviral,Lassa entry inh
Cc1cc2c(cc1C)N(C(=O)CSC1=NCCS1)C(C)(C)c1ssc(=S)c1-2,-21%,-72*,-10%,-42%,?,-31%[14.3 µM]
CCN(CC)S(=O)(=O)c1cccc(C(=O)N[C@H](C(=O)NCc2ccc(Cl)cc2)C(C)C)c1,-6%,-17,-26%,10µM*,?,13µM*
CCOc1ccc(C2c3c(-c4cc(C)ccc4O)n[nH]c3C(=O)N2Cc2cccnc2)cc1OCC (stereo unspecified),-8%,-10,-1%,?,-18%,?
Cc1ccc(Oc2nc3c(c(=O)n(Cc4ccccc4)c(=O)n3C)n2C)cc1C,i,1,-4%,?,14µM*,?
CCOc1ccc(OCC)c(NC(=O)C2CCN(S(=O)(=O)c3ccc(Br)s3)CC2)c1,-17%,-2,-13%,-3%[46.1 µM],-14%,1%[46.1 µM]
C/C(=N\Nc1nc(C)cc(-c2ccccc2)n1)c1ccc(C)o1,?,-63*,-20%,-17%[46.1 µM],?,?
CC(C)NC(=O)CN1C(=O)c2ccccc2S1(=O)=O,-2%,-14,-16%,?,49%,12%
COc1ccc(S(=O)(=O)N2CCC(n3c(C(F)(F)F)nc4cccnc43)CC2)cc1OC,0%,-8,-9%,nt,-19%,0%[46.1 µM]
CCCSc1ncc(Cl)c(C(=O)Nc2sc3c(c2C(=O)NCC)CCCC3)n1,-28%,59,?,?,-17%,-1%[46.1 µM]
CC(C)Oc1ccc(C(=O)NCC2Cc3cc(F)cc(-c4cnccn4)c3O2)cc1 (stereo unspecified),-6%,nt,7%,nt,0%,nt
c1ccc(-c2cc3c(N4CCN(c5ccccc5)CC4)ncnc3s2)cc1,-14%,-28,-4%,?,32µM*,-25%
COc1cccc(C(C)(O)c2nc(-c3cnc4ccccc4c3)cs2)c1 (stereo unspecified),9%,-62*,-3%,nt,?,nt
COc1cccc(CNC(=O)c2[nH]c3cc(C)ccc3c2Sc2ccccc2)c1,?,-63*,?,-23%[46.1 µM],6%,-8%[46.1 µM]
COc1ccc2nc(N(CCN(C)C)C(=O)/C=C/c3cccs3)sc2c1,nt,-70*,nt,nt,?,nt
Cc1cccc(N=C2NC(=O)/C(=C/c3cccnc3)S2)c1C,nt,?,nt,nt,-22%,nt
Cc1ccc(C)c(NC(=O)CN2C(=O)c3cccnc3Oc3ccc(C)cc32)c1,-19%,0,-11%,nt,-8%,-6%[46.1 µM]
CO[C@H]1[C@H](NC(=O)c2ccsc2)c2ccccc2C12CCN(Cc1cnn(C)c1C)CC2,-13%,nt,-7%,nt,6%,nt
CCOC(=O)N1CCN(c2ccc(F)cc2[N+](=O)[O-])CC1,-19%,?,-25%,-28%,-12%,-11%
O=[N+]([O-])c1ccc(N=Nc2ccc(O)cc2O)cc1,?,-99*,?,?,10%,10µM*
O=c1c2ccccc2cnn1CCOc1ccccc1,i,-87*,-10%,2.1µM*,10µM*,0.28µM*
COc1cc2c(cc1OC)C(c1ccc(Cl)cc1)N(c1ccc(C)c(F)c1)C(=O)C2 (stereo unspecified),-18%,-13,-21%,-21%[46.1 µM],?,?
CC(C)c1cccc(-c2nc3c(NC4CCC(O)CC4)nccc3[nH]2)c1 (stereo unspecified),nt,-6,nt,nt,nt,nt
O=C(CCl)c1ccc2c(c1)CCN2C(=O)C1CCCCC1,i,33,-12%,?,20µM*,-4%[46.1 µM]

# Screening results (PubChem BioAssay)
